Rows were chosen to be rich in hits. Some 6% of all compounds tested hit in one or more screens of this group.
DRD3 agonist: activates the human D3 dopamine receptor; P35462; D3R DiscoveRx beta-arrestin cells, luminescence, 90 min; max activation, %; 410,000 tested, 0.58% active; in the data active means max activation above about 30%; further: 0% is about no effect
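Cells at 1500/well, incubated overnight, then treated with pinned compounds (dopamine as control) for 90 min at 37 degrees C. DiscoveRx reagent added for 30 - 60 minutes at room temperature; luminescence read.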
D1 potentiator: human D1 dopamine receptor positive modulation | potentiation, % at 10 µM | HEK293 TREx D1 cells, calcium flux, dopamine EC20 potentiation | P21728 | 360,000 tested, 0.036% active; in the data active means potentiation above about 30%; further: 0% is about no effect
Target sequence (P21728 whole entry, looked up): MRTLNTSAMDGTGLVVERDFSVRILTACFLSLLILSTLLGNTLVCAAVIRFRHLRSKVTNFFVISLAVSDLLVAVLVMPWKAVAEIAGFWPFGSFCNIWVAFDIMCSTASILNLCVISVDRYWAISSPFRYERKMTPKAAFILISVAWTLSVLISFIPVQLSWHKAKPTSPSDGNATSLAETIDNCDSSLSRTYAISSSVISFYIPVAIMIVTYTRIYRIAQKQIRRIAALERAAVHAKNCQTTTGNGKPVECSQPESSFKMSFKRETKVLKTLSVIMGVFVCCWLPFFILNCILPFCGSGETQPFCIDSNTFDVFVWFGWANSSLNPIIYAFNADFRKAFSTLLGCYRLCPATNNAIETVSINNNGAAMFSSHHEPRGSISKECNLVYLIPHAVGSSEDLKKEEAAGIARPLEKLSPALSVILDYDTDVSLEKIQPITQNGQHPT
D1 agonist: activates the human D1 dopamine receptor; HEK293 T-REx D1 cells, calcium flux, agonist mode; activation, % at 2 µM; 360,000 tested, 1% active; in the data active means activation above about 30%; further: 0% is about no effect
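Agonism was scored from calcium flux recorded over 180 s (1 read/s) after pintool compound addition, following a 10-cycle baseline. Cells were inducible force-coupled HEK293 TREx D1, plated overnight at 30 C and loaded with no-wash calcium dye.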
DRD3 antagonist: blocks the human D3 dopamine receptor; P35462; D3R cells, DiscoveRx beta-arrestin luminescence, antagonist mode; stronger effect = lower value; max response, negative = inhibition, %; 360,000 tested, 2.5% active; AID 652054; in the data active means max response below about -50%; inconclusive means no clear call, values can overlap the other calls; further: on the % scale 0 is the no-effect control and ±100 the full control effect
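Cells expressing the human receptor were seeded at 1500 cells/well, incubated overnight at 37 degrees C in 5% CO2, then exposed to library compounds with dopamine controls for 90 minutes at 37 degrees C before luminescent detection.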
D1 antag: human D1 dopamine receptor antagonism; P21728; HEK293 TREx D1 cells, calcium flux, dopamine EC80; stronger effect = lower value; activity change, negative = inhibition, % at 10 µM; 360,000 tested, 3.2% active; in the data active means activity change below about -30%; further: on the % scale 0 is the no-effect control and ±100 the full control effect
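Calcium flux readout: force-coupled, inducible Hek293 Trex D1 line, cells induced overnight at 30 C with tetracycline, dye-loaded 30–90 min at RT. Antagonism scored against EC80 dopamine challenge given 180 s after compound.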
Numbers without * were called inactive; ? = inconclusive; . = no result shown.

SMILES	DRD3 agonist	D1 potentiator	D1 agonist	DRD3 antagonist	D1 antag
Cc1cc(C(F)(F)F)nn1Cc1n[nH]c(=S)n1-c1cccc(Cl)c1	0.2	-3.8	2.6	8.0	-32.0*
CCN(CC)CCNC(=O)c1ccc(NC(=O)c2cc(S(=O)(=O)N3CCCCC3)ccc2C)cc1	0.6	0.0	0.2	-12.1	-37.1*
C[C@@H]1CN=C2N(CCNC(=O)CCC3CCCCC3)[C@H](Cc3ccc(O)cc3)CN21	-37.7	-0.2	-0.4	?	15.4
CCN1CCC(N2CCN(c3ccc(F)cc3)CC2)CC1	2.3	-8.7	3.0	11.1	-12.5
CC(=O)N1CCCc2cc(S(=O)(=O)N3CCN(c4ccccc4F)CC3)ccc21	4.6	-6.2	7.3	.	-12.8
CCOc1ccc(NC(=O)/C(C#N)=C/c2ccc(N3CCCC3)c(C)c2)cc1	21.2	4.2	376.8*	23.8	-5.0
N#CC1=C(N)Oc2cc(O)c(Cl)cc2C1c1cccnc1 (stereo unspecified)	1.7	1.7	59.7*	-15.1	6.8
Cc1ccc(C2CCN(C(=O)Nc3ccc(Cl)cc3)C2)cc1 (stereo unspecified)	4.7	-7.2	4.8	.	-24.3
COc1ccc([C@H]2CC(=O)C=C(c3cc4ccccc4s3)C2)cc1OC	31.9*	3.6	2.2	51.3	-48.3*
CC(=O)/C(N=Nc1ccc(SC(F)F)cc1)=C(\C)O	0.5	-2.4	2.1	-58.7*	15.1
CCCOc1ccc(C(=O)c2nc3c(n2O)CCCC3)cc1	1.6	-5.2	5.5	-9.0	-31.5*
O=S(=O)(NCC1CCCO1)c1ccccc1 (stereo unspecified)	-7.6	-2.3	0.5	-20.0	1.4
CCOC(=O)C1CCN(C(=O)C2COc3ccccc3C2)CC1 (stereo unspecified)	-10.8	0.8	1.4	.	8.0
CCOc1ccc(NC(=O)CCc2c(C)nc3c4c(C)cc(C)nc4nn3c2C)cc1	-16.2	-0.1	2.6	.	12.8
O=C(NCc1n[nH]c(=S)n1Cc1ccccc1)c1ccc(Cl)cc1Cl	-2.4	-0.3	4.5	-5.1	-31.4*
Fc1ccc(-c2noc3ncnc(NCCCN4CCN(c5ccccc5)CC4)c23)cc1	-20.6	-3.5	0.4	.	1.6
NC(=O)CC(NC(=O)Cc1cccc2ccccc12)c1ccc(NCc2ccc(F)cc2)c([N+](=O)[O-])c1 (stereo unspecified)	-34.6	2.9	2.5	-59.7*	18.7
Cc1c(C(=O)Nc2ccc(F)c(F)c2)oc2ccc(S(=O)(=O)N3CCC4(CC3)OCCO4)cc12	30.6*	-3.2	2.6	.	-12.7
COc1ccc(C2=C(Nc3ccccc3)c3ccccc3C2=O)cc1	15.1	-2.9	3.6	-25.5	-35.5*
COc1ccc(N2CC(O)(c3ccc(F)cc3)[N+]3=C2CCCC3)cc1 (stereo unspecified)	0.9	-6.8	1.4	?	-4.2
CCc1ccc2oc(C(=O)Nc3nc(-c4ccc(F)cc4)ns3)c(C)c2c1	1.5	4.5	0.2	.	-2.5
CC1=C(C(=O)Nc2cccc(C(F)(F)F)c2)C2(CCCCCC2)OC1=O	-6.7	-4.2	32.2*	.	-27.4
Cc1noc(C)c1S(=O)(=O)N(C)C[C@H]1Oc2ccc(NC(=O)Cc3ccccc3)cc2C(=O)N([C@H](C)CO)C[C@@H]1C	-3.0	.	.	0.0	.
CCOC(=O)CN=C/C(C(=O)Nc1nccs1)=C(/C)O	8.5	-8.4	-0.8	-6.9	1.3
Cc1ccc(CCNC(=O)c2cc3sccc3n2Cc2ccc(C)cc2)cc1	-21.7	-2.8	6.9	.	-3.8
SMILES	DRD3 agonist	D1 potentiator	D1 agonist	DRD3 antagonist	D1 antag
Cc1cccc(NC(=S)NCCC(C)C)c1	-5.2	-4.7	226.8*	-17.8	-0.2
CC(=O)c1ccc(OCc2cc(C(=O)N3CCC(c4ccncc4)CC3)no2)cc1	8.9	-9.2	17.8	-1.4	-21.0
Cc1ccc2cc(F)ccc2n1	-7.7	.	.	-8.7	.
CC(C)(C)C(=O)C1=C(O)C(=O)N(Cc2ccccc2)C1c1ccccc1F (stereo unspecified)	-8.3	-6.2	53.5*	-8.5	-13.0
COc1cc(NC(=O)CN2C(=O)NC(c3ccccc3)(c3ccccc3)C2=O)cc(OC)c1	0.5	2.4	9.4	-19.6	-7.7
CCOc1cc(N(CC)CC)ccc1/C=C(/C#N)c1nc2ccccc2[nH]1	-7.4	5.0	57.5*	-53.6*	5.2
CCOC(=O)C1(CCOc2ccccc2)CCN(Cc2cccc(F)c2)CC1	-27.1	-2.5	8.9	-52.6*	-21.2
O=C1c2cccc3c([N+](=O)[O-])ccc(c23)C(=O)N1c1ccc(Cl)cn1	-35.8	-8.2	3.4	?	-49.5*
O=C(N/N=C/c1cccc([N+](=O)[O-])c1O)c1cccs1	-21.3	-4.0	0.0	-24.7	5.1
O=C1c2cccc3c(N4CCCCC4)ccc(c23)C(=O)N1c1ccccn1	5.8	-5.8	154.0*	-18.4	-26.7
Fc1ccccc1CN1CCC(Cc2ccccc2)CC1	-15.7	-2.4	-3.4	-79.3*	-4.2
CCc1cc(=O)oc2cc(OC(C)C(=O)NCc3ccccn3)ccc12 (stereo unspecified)	-3.5	1.7	-0.2	-1.0	-5.7
COc1ccccc1Cn1c(C)c(C(=O)NCc2ccco2)sc1=O	2.1	.	.	-29.1	.
Oc1c(Br)cc(Br)cc1CNc1ccc(F)cc1	-5.4	-4.5	2.5	5.7	-38.7*
COc1ccc(CNC(=O)c2ccc(-c3nc(CSc4ccccc4)c(C)o3)cc2)cc1OC	-4.5	-2.9	1.2	.	-13.4
CC(C)CN1C(=O)c2ccc(C(=O)Nc3ccc(O)cc3C(=O)O)cc2C1=O	19.9	-9.1	2.7	98.2	-76.4*
CCN(Cc1ccc(C#CCCO)cc1)CC1CCCN(CCc2cccc(F)c2)C1 (stereo unspecified)	-11.5	-0.6	-0.6	-9.0	-4.6
CCOC(=O)c1c(S(=O)(=O)N2CCCC(C(=O)Nc3cc(C)ccn3)C2)c(C)n(C)c1C (stereo unspecified)	-10.6	-1.6	1.1	.	-33.3*
COc1cccc(-c2ccc(NC(=O)C3CCCN(CCCn4cccn4)C3)cc2)c1 (stereo unspecified)	-7.6	-10.7	37.6*	12.9	-11.7
N#Cc1ccc(NC(=O)Nc2ccc(Oc3ccc(NC(=O)Nc4ccc(C#N)cc4)cc3)cc2)cc1	17.6	-4.5	15.9	162.7	10.5
Cc1ccccc1OCCC(=O)Nc1ccc(S(=O)(=O)N(C)C2CCN(C)CC2)cc1	-28.1	-1.1	55.4*	-61.4*	-66.1*
CC1(c2nnc(-c3ccccc3)o2)CC(c2ccc([N+](=O)[O-])cc2)=NO1 (stereo unspecified)	37.4*	.	.	37.0	.
Cc1oc(-c2ccc(Cl)cc2)nc1CN1CCCC(C(=O)NCc2ccccc2)C1 (stereo unspecified)	-17.5	-3.6	7.9	.	-18.3
CC(C)CCn1nnc2sc(-c3ccccc3)cc2c1=O	2.6	-0.1	1.0	.	-3.7
CCOC(=O)c1cc(C(=O)NN)c(C)nc1C	-1.7	-5.1	3.3	?	-87.1*

From PubChem
